Source: the supplement of paper PMC11732987, “Enantioselective OTUD7B fragment discovery through chemoproteomics screening and high-throughput optimisation” (Communications Chemistry, 2025)

Assays:
Assay in all cases: log2 ratio of Biotin-Ahx-Ub-VS probe labelling (fragment/DMSO); higher = less target engagement (more negative = stronger competition), active = hit call of the paper (q ≤ 0.05, log2 ratio ≤ -1)
Conditions in all cases: compound concentration: 200 uM; treatment time: 3 h
ALG13 = molecular target: T1, ALG13 (UniProt Q9NP73)
T1 sequence (whole entry): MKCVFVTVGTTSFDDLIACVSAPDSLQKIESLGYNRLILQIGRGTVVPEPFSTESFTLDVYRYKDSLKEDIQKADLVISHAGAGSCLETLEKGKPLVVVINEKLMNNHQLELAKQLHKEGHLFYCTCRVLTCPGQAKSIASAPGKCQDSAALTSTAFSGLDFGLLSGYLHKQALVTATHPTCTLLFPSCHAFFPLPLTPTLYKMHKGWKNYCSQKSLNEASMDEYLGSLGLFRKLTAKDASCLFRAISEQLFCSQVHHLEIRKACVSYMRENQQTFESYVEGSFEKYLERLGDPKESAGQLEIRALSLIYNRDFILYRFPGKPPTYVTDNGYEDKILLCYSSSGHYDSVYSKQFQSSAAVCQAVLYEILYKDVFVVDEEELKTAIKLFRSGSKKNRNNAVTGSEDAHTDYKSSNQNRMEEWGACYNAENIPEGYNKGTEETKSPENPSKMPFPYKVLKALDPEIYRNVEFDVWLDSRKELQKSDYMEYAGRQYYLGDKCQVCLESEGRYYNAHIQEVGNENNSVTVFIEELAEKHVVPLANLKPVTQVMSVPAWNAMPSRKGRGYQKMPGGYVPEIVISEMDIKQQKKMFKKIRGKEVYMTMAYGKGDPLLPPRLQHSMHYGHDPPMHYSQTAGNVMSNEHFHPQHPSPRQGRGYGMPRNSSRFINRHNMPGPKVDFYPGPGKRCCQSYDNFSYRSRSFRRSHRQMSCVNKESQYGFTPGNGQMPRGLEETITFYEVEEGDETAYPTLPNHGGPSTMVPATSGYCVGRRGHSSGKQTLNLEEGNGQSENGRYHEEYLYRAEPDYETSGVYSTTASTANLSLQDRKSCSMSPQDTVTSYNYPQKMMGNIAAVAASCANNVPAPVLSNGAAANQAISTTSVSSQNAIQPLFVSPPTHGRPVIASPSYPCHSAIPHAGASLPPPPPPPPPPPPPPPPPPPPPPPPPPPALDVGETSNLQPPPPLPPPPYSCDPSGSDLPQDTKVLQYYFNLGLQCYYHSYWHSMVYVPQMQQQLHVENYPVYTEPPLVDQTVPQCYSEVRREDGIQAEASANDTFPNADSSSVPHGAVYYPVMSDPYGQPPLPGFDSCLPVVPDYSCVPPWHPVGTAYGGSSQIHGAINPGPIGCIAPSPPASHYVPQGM
Procedure, shortened: (§1)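 Triplicate samples of HEK293T lysate, 495 µg each, received fragment at 200 µM or vehicle for 3 h, followed by Biotin-Ahx-Ub-VS (0.5 µM final) for 1 h. After NeutrAvidin enrichment of labelled DUBs and LysC/trypsin digestion, peptides were run by diaPASEF LC-MS/MS. The values are average log2 fragment/vehicle ratios from global-median-normalised Spectronaut label-free quantities, tested by unpaired t-test on proteins having ≥2 unique peptides.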

ATXN3 = ATXN3 (UniProt P54252)
Procedure, shortened: as §1

BAP1 = molecular target: T2, BAP1 (UniProt Q92560)
T2 sequence (whole entry): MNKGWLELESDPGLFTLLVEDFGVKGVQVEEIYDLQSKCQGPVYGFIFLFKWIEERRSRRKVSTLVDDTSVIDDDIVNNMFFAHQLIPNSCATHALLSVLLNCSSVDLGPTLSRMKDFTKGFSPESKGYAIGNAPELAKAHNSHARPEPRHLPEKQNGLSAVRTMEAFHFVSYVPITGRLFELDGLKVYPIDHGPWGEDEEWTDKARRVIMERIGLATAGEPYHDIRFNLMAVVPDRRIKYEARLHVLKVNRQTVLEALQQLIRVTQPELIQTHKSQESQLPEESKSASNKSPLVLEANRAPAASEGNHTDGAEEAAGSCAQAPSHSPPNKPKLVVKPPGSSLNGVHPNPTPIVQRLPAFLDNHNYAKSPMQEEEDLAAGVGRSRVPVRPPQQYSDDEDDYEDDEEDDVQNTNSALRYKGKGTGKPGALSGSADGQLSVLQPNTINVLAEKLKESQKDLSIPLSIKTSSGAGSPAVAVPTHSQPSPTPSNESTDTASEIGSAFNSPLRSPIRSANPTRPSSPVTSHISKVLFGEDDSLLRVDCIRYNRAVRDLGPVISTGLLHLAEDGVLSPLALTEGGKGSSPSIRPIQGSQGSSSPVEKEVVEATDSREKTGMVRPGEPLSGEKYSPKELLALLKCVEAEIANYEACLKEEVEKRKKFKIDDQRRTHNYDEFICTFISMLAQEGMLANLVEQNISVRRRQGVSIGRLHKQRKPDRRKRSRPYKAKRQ
Procedure, shortened: as §1

EIF3F = EIF3F (UniProt O00303)
Procedure, shortened: as §1

EIF3H = EIF3H (UniProt O15372)
Procedure, shortened: as §1

FAM105A = molecular target: T3, FAM105A (UniProt Q9NUU6)
T3 sequence (whole entry): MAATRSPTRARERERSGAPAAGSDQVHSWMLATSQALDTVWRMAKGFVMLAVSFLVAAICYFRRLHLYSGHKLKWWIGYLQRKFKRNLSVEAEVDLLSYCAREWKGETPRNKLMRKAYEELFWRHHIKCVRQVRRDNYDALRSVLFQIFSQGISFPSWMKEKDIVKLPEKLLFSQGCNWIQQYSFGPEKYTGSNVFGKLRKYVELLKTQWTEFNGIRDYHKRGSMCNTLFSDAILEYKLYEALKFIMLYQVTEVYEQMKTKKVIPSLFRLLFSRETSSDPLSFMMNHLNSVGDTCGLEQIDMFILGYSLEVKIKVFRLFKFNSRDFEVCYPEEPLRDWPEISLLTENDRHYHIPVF
Procedure, shortened: as §1

OTUB1 = OTUB1 (UniProt Q96FW1)
Procedure, shortened: as §1

OTUD4 = molecular target: T4, OTUD4 (UniProt Q01804)
T4 sequence (whole entry): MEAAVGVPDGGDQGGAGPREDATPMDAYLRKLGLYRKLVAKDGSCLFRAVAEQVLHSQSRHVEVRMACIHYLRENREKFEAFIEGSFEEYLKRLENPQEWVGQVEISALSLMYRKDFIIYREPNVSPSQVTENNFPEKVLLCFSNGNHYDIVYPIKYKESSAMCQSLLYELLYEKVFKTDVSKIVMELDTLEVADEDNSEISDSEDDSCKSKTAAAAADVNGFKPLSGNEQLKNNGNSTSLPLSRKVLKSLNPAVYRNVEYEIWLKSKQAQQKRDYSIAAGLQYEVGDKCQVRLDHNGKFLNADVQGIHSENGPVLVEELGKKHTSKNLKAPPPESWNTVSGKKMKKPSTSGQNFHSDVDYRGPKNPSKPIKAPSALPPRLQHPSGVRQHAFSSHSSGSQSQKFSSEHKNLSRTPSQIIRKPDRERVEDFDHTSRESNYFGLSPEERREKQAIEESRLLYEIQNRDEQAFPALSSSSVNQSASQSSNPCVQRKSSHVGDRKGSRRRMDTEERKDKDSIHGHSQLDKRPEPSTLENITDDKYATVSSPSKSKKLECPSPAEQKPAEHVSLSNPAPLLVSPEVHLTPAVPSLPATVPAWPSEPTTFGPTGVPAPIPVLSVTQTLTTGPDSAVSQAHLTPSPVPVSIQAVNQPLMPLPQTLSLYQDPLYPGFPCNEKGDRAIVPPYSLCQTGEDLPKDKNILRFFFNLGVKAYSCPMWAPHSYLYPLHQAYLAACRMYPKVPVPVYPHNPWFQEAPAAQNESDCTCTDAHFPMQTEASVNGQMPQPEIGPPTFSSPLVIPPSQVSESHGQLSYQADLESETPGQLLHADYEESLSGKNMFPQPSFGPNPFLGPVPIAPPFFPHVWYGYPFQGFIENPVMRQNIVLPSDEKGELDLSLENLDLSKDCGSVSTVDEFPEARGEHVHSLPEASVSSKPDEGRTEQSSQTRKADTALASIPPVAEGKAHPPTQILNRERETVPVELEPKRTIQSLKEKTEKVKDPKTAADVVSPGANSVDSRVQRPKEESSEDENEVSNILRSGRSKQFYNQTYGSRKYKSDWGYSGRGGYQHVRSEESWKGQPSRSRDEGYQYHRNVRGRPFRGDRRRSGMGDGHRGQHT
Procedure, shortened: as §1

OTUD5 = molecular target: T5, OTUD5 (UniProt Q96G74)
T5 sequence (whole entry): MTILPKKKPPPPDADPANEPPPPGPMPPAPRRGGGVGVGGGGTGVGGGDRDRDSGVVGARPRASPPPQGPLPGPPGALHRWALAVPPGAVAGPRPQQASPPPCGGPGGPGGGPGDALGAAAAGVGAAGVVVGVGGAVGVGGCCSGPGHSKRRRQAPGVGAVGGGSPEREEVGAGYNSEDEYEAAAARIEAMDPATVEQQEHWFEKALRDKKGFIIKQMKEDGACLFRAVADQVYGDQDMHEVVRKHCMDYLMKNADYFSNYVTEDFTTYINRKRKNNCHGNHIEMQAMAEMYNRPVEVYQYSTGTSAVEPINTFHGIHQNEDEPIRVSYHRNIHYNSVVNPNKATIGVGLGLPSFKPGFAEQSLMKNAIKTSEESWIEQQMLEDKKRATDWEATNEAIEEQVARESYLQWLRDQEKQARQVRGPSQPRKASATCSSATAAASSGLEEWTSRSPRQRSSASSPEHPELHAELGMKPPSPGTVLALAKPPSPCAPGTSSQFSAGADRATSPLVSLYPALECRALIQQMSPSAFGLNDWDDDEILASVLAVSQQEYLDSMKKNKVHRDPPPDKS
Procedure, shortened: as §1

Measured: log2 ratio of Biotin-Ahx-Ub-VS probe labelling

EIF3F, sequence (O00303 whole entry): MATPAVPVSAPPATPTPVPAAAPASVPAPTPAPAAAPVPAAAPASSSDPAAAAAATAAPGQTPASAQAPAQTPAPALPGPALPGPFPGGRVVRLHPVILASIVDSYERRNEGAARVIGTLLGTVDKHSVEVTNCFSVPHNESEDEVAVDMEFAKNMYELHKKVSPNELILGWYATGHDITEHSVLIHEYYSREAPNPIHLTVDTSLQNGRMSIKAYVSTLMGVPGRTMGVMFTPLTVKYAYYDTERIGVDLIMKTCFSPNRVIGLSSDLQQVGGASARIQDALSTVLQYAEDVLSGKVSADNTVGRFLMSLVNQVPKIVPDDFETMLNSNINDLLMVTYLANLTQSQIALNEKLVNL
OTUB1, sequence (Q96FW1 whole entry): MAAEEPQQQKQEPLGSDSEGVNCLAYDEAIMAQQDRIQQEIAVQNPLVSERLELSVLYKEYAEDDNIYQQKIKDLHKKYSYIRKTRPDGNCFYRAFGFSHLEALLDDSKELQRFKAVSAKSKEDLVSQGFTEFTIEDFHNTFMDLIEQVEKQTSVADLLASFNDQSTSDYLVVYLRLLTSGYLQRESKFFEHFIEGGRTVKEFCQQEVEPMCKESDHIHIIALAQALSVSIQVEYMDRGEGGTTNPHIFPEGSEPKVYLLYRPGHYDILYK
ATXN3, sequence (P54252 whole entry): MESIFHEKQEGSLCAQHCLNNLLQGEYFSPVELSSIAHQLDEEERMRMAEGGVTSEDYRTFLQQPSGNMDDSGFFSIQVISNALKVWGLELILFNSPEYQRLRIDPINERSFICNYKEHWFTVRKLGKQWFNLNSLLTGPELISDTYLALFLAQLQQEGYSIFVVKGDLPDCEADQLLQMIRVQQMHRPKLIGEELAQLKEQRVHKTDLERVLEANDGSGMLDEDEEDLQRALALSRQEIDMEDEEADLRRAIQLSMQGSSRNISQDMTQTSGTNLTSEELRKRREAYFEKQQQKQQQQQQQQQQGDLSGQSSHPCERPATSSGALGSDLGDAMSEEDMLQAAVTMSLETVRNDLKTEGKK
EIF3H, sequence (O15372 whole entry): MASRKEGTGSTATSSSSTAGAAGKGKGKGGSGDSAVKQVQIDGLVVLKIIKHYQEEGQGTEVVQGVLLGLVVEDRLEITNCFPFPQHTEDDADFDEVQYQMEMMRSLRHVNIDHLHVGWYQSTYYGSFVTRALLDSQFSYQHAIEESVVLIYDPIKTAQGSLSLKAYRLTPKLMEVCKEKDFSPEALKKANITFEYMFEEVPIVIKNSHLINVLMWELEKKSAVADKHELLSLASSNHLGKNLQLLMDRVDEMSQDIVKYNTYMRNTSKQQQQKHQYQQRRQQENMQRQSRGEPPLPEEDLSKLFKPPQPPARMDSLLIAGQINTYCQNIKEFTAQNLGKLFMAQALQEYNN

Cc1ccc(N(CCC#N)C(=O)CCl)cc1C
active: OTUD4 -1.93
inactive: ALG13 -0.389 | ATXN3 -0.353 | BAP1 -0.735 | EIF3F -0.396 | EIF3H 0.219 | FAM105A -0.314 | OTUB1 -0.139 | OTUD5 -0.661
